About 800 (1.6%) of roughly 50,000 compounds showed an effect of 50% or more. The full list was thinned out, with strong results kept by preference.

The target of this experiment is Bcl-2-like protein 10 (Homo sapiens) (UniProt Q9HD36). Briefly: Phenotype converters, Bcl-B/TR3 peptide binding displacement, primary biochemical FP (AID 1240).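 Further: 0% = Bcl-B with tracer peptide and DMSO and 100% = tracer peptide lacking Bcl-B.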 Conditions: GST-Bcl-B / FITC-TR3 peptide fluorescence polarization; stronger effect = higher value; compound at 3.75 mg/L. (In general: Polarisation of emitted light reports the rotation of a fluorescent probe.)
Sequence of Bcl-2-like protein 10 (Homo sapiens) (Q9HD36 whole entry, looked up): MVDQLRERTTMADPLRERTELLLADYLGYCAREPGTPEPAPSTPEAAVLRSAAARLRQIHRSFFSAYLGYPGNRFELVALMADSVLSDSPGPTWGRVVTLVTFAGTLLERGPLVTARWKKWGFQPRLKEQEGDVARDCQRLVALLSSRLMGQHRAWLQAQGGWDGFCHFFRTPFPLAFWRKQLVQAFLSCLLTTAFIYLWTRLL
As for `CCC(=O)/C(C)=C(\NC(=O)c1ccccc1)c1ccccc1`, the displacement was -4.8%.
For `COc1cccc2c1NC(c1ccccc1Br)C1CC=CC21` (stereo not given), the displacement was -4.2%.
As for `Cc1n[nH]c(C)c1Sc1ccccc1N=Cc1cc([N+](=O)[O-])ccc1O`, the displacement amounted to 3.6%.
For `CCOC(=O)C1=C(O)/C(=C/c2ccc([N+](=O)[O-])cc2)SC1=Nc1ccc(C)cc1` the value was -3.1%.
Next, `COc1ccc(NC(=S)NC(=O)c2cccs2)cc1`: -9.3%; `COc1ccc(C2=C/C(=C/c3ccccc3OC)C(=O)O2)cc1`: 85.1%; `COc1ccc(-c2ccc(/C=C/C(=O)c3ccc(Cl)cc3)o2)cc1`: -16.7%.
For `COc1cc(/C=C/c2cc(C(F)(F)F)[nH]c(=O)n2)cc(OC)c1OC` the value was 2.7%.
Regarding `O=C(/C=C/c1ccc([N+](=O)[O-])cc1)Nc1ccc(F)cc1`, the displacement was -2.7%.
For `O=[N+]([O-])c1ccc(-c2noc(-c3ccccc3Br)n2)cc1` the value was 4.3%.
Regarding `Nc1nnc(CCC(=O)c2ccccc2)s1`, the displacement came out at 3.5%.
Consider `CCc1ccc(/C=C(/C#N)c2nc3ccc(C)cc3[nH]2)cc1`, for which the displacement was found to be 3.2%.
For `COc1cc(OC)c(OC)cc1CNc1cccc(C)c1` the value was 4.3%.
Next, `CCOC(=O)c1cccc(NC(=O)COc2ccc([N+](=O)[O-])cc2)c1`: 8.1%.
Next, `Cc1c(Cl)cccc1NC1C=CS(=O)(=O)C1` (stereo not given): 14%; `Cc1c(C(=O)NCCc2ccccc2)cccc1[N+](=O)[O-]`: -8%; `COc1ccc(C2CC(c3ccc(F)cc3)=NN2c2ccccc2)cc1OC` (stereo not given): 64.4%.
On to `Cc1ccc(N2C(=O)NC(=O)/C(=C\c3ccc(N(C)C)o3)C2=O)cc1`, for which the displacement is -134%.
With `Cc1ccc(NC(=O)c2cnn(-c3ccccc3)c2NC(=O)c2ccccc2Cl)cc1C`, the displacement was 3.3%.
For `Cc1ccc(S(=O)(=O)Nc2ccccc2C(O)C[N+](=O)[O-])cc1` (stereo not given) the value was -4.2%.
In the case of `Cc1cccc(NC(=O)c2ccc(-c3ccc(C)c(Cl)c3)o2)c1`, the displacement was 69.8%.
Take `O=c1[nH]c(=O)n(-c2ccc(Cl)cc2)c(O)c1/C=C1/C=CC=N1`: the displacement was -46%.
Next, `Cc1ccc(C)c(N2C(=O)C3C4C=CC(C4=C4CCCC4)C3C2=O)c1` (stereo not given): 3.8%.
Next, `CC(=O)NC1=NC(=O)/C(=C\c2cn(C)c3ccccc23)S1`: 123%; `O=C1OC(c2ccc(Cl)cc2)=C/C1=C\c1ccc2c(c1)OCO2`: -19.4%; `COC(=O)c1ccc(/C=C2\N=C(c3ccc(C(C)(C)C)cc3)OC2=O)cc1`: 11.1%.
For `Cc1cc(C)c(NC(=O)c2ccccc2[N+](=O)[O-])c(C)c1` the value was 13.5%.
As for `O=C1NC(=S)NC(=O)C1=Cc1cn(CCOc2ccc(Br)cc2)c2ccccc12`, the displacement is 9.1%.
Next, `Cc1ccc(N2C(=O)NC(=O)/C(=C/c3cccc(Cl)c3)C2=O)cc1`: -8.8%; `O=C(NC1CCCCC1)c1ccc2nc3ccccc3nc2c1`: 81.5%.
For `O=C1NC(=S)N/C1=C\c1ccc(Oc2ccc([N+](=O)[O-])cn2)cc1` the value was 101%; for `COc1ccc(-n2nc3cc(C)c(NC(=O)c4cccnc4)cc3n2)cc1`, 5.1%.
For `O=C1NC(=S)N/C1=C/c1ccc(N2CCOCC2)cc1` the value was 94.5%.
In the case of `Cc1cc(/C=C2/SC(=S)NC2=O)c(C)n1-c1ccc(F)cc1`, the displacement is -6.4%.
As for `COc1ccc(OC)c(/C=C2/SC(=S)N(c3ccccc3OC)C2=O)c1`, the displacement was found to be -0.9%.

For the origin of these results see PubChem BioAssay AID1240 (Sanford-Burnham Center for Chemical Genomics, 2008).
